Bioassay records from PubChem BioAssay.
Sampled rows, rich in hits. Any-hit rate of the full collection: about 10%.
KB-3-1 tox = KB-3-1 parental cell cytotoxicity | KB-3-1 viability, CellTiter-Glo ATP luminescence, 72 h | AID 1347075 | actives 1.4% (n = 400,000) | Potency, µM (doses to about 46.1 µM), hits mostly cytotoxic; note: % is set by controls: 0 for no effect and ±100 for the full control effect; nearly all actives have a fitted effect of over 60% in size
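Cytotoxicity measured as CellTiter-Glo luminescence after 72 h at 37 C. Compound titrations were pinned onto drug-naive KB-3-1 parental adenocarcinoma cells grown in DMEM with 10% FBS, and normalized data fitted to concentration-response curves.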
Gal4-VP16 FLuc = inhibits Gal4-VP16 luciferase reporter, ROR gamma counter-screen; Drosophila S2 Gal4-VP16 UAS-luciferase, luminescence, 20 h; Potency, µM (highest dose often 53.6 µM), without a hit: at the top dose activity, negative = inhibition, hits mostly inhibitors; actives 3.5% (n = 310,000); AID 2546;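 note: Gal4-VP16 expression switched on by copper sulfate through the metallothionein promoter; % is set by controls: 0 for no effect and ±100 for the full control effect; nearly all actives have a fitted effect of over 50% in size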
SW480 rereplic = DNA re-replication induction in SW480 cells; AID 624297; Potency, µM (series often up to 46.1 µM), for the others: top-dose re-replication activation, most hits filed as activators; actives 1.8% (n = 340,000); SW480 DNA re-replication, Hoechst DNA content imaging, 48 h; note: % of control where 0% means no effect; nearly all actives have a fitted effect of over 55% in size
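Per well, 250 cells were exposed to pinned compound for 48 hr. Nuclear DNA was visualised with Hoechst (40 min, 37 C) and total object intensity recorded by fluorescence scanning.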
KB-V1 cytotox = kills drug-selected multidrug resistant KB-V1 cells | Potency, µM (titrated, usually from 46.1 µM), most hits filed as cytotoxic | KB-V1 MDR cells viability, CellTiter-Glo, 72 h | actives 3.4% (n = 400,000); note: % is set by controls: 0 for no effect and ±100 for the full control effect; nearly all actives have a fitted effect of over 60% in size
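Cytotoxicity toward P-gp-expressing KB-V1 cells was determined as loss of CellTiter-Glo luminescence after 72 h at 37 degrees C. Compounds were tested in quantitative HTS format across a concentration range, with curves fitted to normalized data.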
MCF10A rereplic = induces DNA re-replication in MCF 10a normal breast cells; MCF 10A DNA re-replication, Hoechst nuclear intensity, 48 h; actives 2.9% (n = 350,000); Potency, µM (highest dose often 46.1 µM), for the others: at the top dose activity, positive = re-replication, usual class: activators; note: % of control where 0% means no effect; nearly all actives have a fitted effect of over 50% in size
RORgamma inh = ROR gamma (mouse) transcription inhibition. actives 5.4% (n = 310,000). P51450. Potency, µM (doses to about 53.6 µM), without a hit: top-dose activity change, negative = inhibition, usual class: inhibitors. Drosophila S2 Gal4-RORgamma UAS-luciferase reporter, 20 h. AID 2551; note: % is set by controls: 0 for no effect and ±100 for the full control effect; nearly all actives have a fitted effect of over 60% in size
Target sequence (P51450 whole entry, looked up, the tested form may be a part): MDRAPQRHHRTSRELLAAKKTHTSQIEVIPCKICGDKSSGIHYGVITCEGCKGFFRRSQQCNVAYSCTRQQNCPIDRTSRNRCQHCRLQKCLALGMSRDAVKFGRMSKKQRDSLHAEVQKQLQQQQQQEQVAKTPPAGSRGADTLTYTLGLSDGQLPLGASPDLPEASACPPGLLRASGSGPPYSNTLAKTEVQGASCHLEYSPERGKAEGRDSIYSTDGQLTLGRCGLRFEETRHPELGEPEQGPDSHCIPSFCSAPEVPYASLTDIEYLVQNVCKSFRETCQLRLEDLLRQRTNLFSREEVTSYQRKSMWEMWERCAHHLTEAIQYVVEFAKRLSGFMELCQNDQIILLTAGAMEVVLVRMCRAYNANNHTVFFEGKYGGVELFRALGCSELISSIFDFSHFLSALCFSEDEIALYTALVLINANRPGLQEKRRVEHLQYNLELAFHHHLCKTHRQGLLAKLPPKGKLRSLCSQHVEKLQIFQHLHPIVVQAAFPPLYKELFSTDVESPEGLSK
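Luminescence from a UAS-regulated Photinus luciferase reporter in stably transfected Drosophila Schneider cells is measured; decreased signal marks ROR gamma inhibition. Fusion expression is induced by 700 uM copper sulfate for 20 hr.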
* = called active by the depositor; i = inactive; ? = inconclusive; . = no result given; [ ] = another dose, or the depositor's remark. Calls come from the whole dose curve; as a rule, active = well fitted curve in the direction sought with a large enough effect; inconclusive = small, poorly fitted or top-dose-only effect, or another doubt; inactive = no such curve, though single readings can be large; an effect the other way counts as inactive or inconclusive. Potency is the fitted concentration of half-maximal effect.

SMILES | KB-3-1 tox | Gal4-VP16 FLuc | SW480 rereplic | KB-V1 cytotox | MCF10A rereplic | RORgamma inh
CCn1c(=N)c(C(=O)NC2CCCCC2)cc2c(=O)n3cc(C)ccc3nc21 | i | . | . | i | . | .
O=C1c2ccccc2S(=O)(=O)c2cc(C(=O)N(c3ccccn3)c3ccccn3)ccc21 | i | -7% | 5% | 15µM* | -2% | 59%
O=C(O)/C=C/C(=O)N1N=C(c2ccco2)CC1c1ccco1 (stereo not drawn) | i | 2% | -16% | i | -6% | 13%
O=S(=O)(O)c1ccc(N2N=C(c3ccccc3)CC2c2ccccc2)cc1 (stereo not drawn) | i | -1% | 15µM* | i | 15% | -10%
O=C(NC(=S)NC1CCCCCCCCCCC1)c1cccnc1 | i | -11% | -12% | i | 1% | 0%
COc1ccc(NCc2cc3ccccc3[nH]c2=O)cc1 | i | -1% | -5%[9.22 µM] | i | 20% | 23%
COc1cccc(N2CCN(S(=O)(=O)c3cn(C)c(C)n3)CC2)c1 | i | . | . | ? | . | .
C/C(=N\NC(=O)CN1CCN(Cc2ccccc2)CC1)c1cccs1 | i | 2% | -8% | i | -7% | -3%
Fc1cccc(-c2n[nH]c(=S)n2-c2ccccc2)c1 | i | 7.9µM* | ? | i | 3% | 8.9µM*
CCN(C(=O)CSc1ncc2c(n1)-c1cc(Cl)ccc1N(Cc1ccccc1)S2(=O)=O)c1cccc(C)c1 | i | . | . | i | . | .
Cc1cccc(NCC(=O)N/N=C/c2cccc(Br)c2)c1 | i | -10% | -2% | ? | 26% | -2%
CC1Cc2ccccc2N1C(=O)COC(=O)c1c2c(nc3ccccc13)CCCCC2 (stereo not drawn) | ? | -5% | ? | 9.2µM* | 21µM* | 20%[10 µM]
CNC(=O)C(Sc1nc(C)nc2c1oc1ccccc12)C(C)=O (stereo not drawn) | i | 7.1µM* | -3% | ? | -1% | 33%
COc1cnc(-c2ccccc2)nc1OC | ? | 0% | -12% | ? | -2% | ?
CCOc1ccc(NC(=O)CN(C)C(=O)c2cn3ccccc3n2)cc1OCC | i | . | -2% | i | -1% | .
CCOC(=O)c1cc2c(=O)n3ccccc3nc2n(CCCOC)c1=NC(=O)C(C)(C)C | ? | -6% | 18µM* | i | ? | -5%
Cc1ccc(NC(=O)c2ncoc2-c2ccco2)cc1Cl | i | . | . | ? | . | .
c1ccc(COc2ncnc3c2ncn3CCCN2CCN(Cc3cccc4ccccc34)CC2)cc1 | 15µM* | . | . | ? | . | .
COc1ccc(CCNC(=O)CN(c2ccc(C)cc2)S(=O)(=O)c2c(C)noc2C)cc1OC | i | 2% | -2% | i | -5% | 18%
C/C(=N\NC(=O)COc1ccccc1)c1cccs1 | i | ? | 0% | ? | 0% | 34%
COC(=O)c1cccc(NC(=O)CSc2nc3cccnc3n2C)c1 | i | ? | 0% | 18µM* | 23% | 11%[10 µM]
O=C(O)c1ccc(/C=N/Nc2cccc(C(F)(F)F)c2)cc1 | i | -15% | -9% | i | 3% | ?
COc1cc(OC)cc(-n2c(=O)c3sccc3n(Cc3ccc(F)cc3)c2=O)c1 | i | . | . | i | . | .
Cc1nc2ccc([N+](=O)[O-])cc2nc1C | i | 7% | -5% | ? | 0% | -11%
COCCCNC(=O)C[C@@H]1C[C@@]2(C(=O)OC)CCCCC=C2N(Cc2ccco2)C1=O | i | . | . | i | . | .
Nc1ccccc1N=Cc1ccc(-c2cccc(Cl)c2)o1 | ? | 13µM* | ? | ? | ? | ?
O=C(Oc1cccc(/C=N/Nc2nc(Nc3ccccc3)nc(N3CCOCC3)n2)c1)c1ccco1 | i | 7% | ? | 15µM* | ? | -6%
